Results on 110 compounds are retold here after PubChem BioAssay AID488969 (Vanderbilt High Throughput Screening Facility, 2010).

Over roughly 110,000 compounds, “z-score” has its median near -0.1; the highest 2% begin near 2. The sample holds the highest values, similar compounds and a random draw of the others, so the mix is not that of the screen. Activity calls are given as the source filed them.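 Rule for the calls: active = z-score in the third read window above 3 or below -3; inactive = the rest.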

This assay deals with Metabotropic glutamate receptor 8 (Rattus norvegicus) (UniProt P70579). The assay is described as follows: mGluR8 Gi/Go-coupled signaling modulation – cell-based, rat, thallium flux, HTS, primary screen (AID 488969). The settings on record: HEK293 rat mGluR8, GIRK (G protein-gated inwardly rectifying potassium channel) thallium flux, FluoZin2; at 10 µM; stronger effect = higher value; submaximal glutamate (EC20) added with thallium.
Chain of Metabotropic glutamate receptor 8 (Rattus norvegicus) (P70579 whole entry, looked up): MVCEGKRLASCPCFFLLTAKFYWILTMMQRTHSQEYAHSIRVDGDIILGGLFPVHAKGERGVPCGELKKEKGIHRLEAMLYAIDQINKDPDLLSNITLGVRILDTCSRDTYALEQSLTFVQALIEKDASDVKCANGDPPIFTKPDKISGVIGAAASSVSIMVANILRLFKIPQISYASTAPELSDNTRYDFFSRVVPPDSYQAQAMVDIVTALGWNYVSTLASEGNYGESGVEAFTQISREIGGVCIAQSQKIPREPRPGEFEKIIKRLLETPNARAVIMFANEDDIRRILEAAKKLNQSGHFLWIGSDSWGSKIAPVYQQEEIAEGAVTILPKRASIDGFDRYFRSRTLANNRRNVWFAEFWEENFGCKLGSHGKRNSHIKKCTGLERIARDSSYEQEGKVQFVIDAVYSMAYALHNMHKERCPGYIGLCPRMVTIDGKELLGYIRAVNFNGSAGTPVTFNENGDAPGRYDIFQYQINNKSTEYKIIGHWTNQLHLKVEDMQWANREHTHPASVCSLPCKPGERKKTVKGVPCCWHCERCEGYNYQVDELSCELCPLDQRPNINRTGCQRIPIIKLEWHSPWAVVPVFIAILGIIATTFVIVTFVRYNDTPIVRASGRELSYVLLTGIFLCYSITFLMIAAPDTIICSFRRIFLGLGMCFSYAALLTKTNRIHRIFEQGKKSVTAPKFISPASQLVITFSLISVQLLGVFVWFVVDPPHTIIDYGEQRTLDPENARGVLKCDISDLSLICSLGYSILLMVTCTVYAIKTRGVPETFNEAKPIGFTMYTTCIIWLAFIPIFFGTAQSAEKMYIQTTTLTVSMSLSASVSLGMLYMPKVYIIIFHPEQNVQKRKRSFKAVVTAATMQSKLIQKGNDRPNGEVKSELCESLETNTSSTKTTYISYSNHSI
`Clc1cccc(Cl)c1Cn1cnc(=NCc2ccco2)c2[nH]cnc21`: the z-score is -0.33.

For `Cc1cccc(NC(=O)c2cc(NC(=O)c3ccccc3)ccc2N2CCCCC2)c1`, the z-score was -0.201.

Regarding `O=C(CSc1nc2c(c(C(F)(F)F)n1)CCc1ccccc1-2)NCc1ccc(F)cc1`, the z-score is 0.759.

`CCN1CCCC1CNC(=O)C(=O)Nc1cccc(OC)c1` (stereo not given) showed a z-score of 2.04.

For the compound `COc1ccc(OC)c(NC(=O)C2CC(=O)N(c3ccc(Br)cc3)C2)c1` (stereo not given), the z-score is 3.63 (active).

Take `NC(=O)c1ccc(NC(=O)COC(=O)CC(NC(=O)c2ccccc2Cl)c2ccccc2)cc1` (stereo not given): the z-score was 1.26.

On to `CC(C)Oc1ccc(OCCCN2CCCCCC2)cc1`, for which the z-score was -0.0757.

For `O=c1oc2ccccc2cc1-c1csc(NN=C2CCCCC2)n1`, the z-score was -0.185.

The compound `O=C(COC(=O)c1ccco1)Nc1nc2ccccc2s1` registered a z-score of 0.111.

On to `CCc1ccc(NC(=O)N(CCCOC(C)C)C2CCN(C(C)=O)CC2)cc1`, for which the z-score is 0.807.

Turning to `O=C(Cn1cc(/C=N/O)c2ccccc21)N1CCOCC1`, the z-score is -0.312.

On to `Cc1ccc(-c2cn(-c3ccccc3)c(SCC(=O)NC3CCS(=O)(=O)C3)n2)cc1C` (stereo not given), for which the z-score was 3.44 (active).

Regarding `O=C(NCc1ccncc1)C1CCCN(S(=O)(=O)Cc2ccccc2)C1` (stereo not given), the z-score is -0.193.

For the compound `Cc1cnc(NC(=O)CSc2ncn(-c3ccccc3)n2)s1`, the z-score stood at -0.143.

`Cc1cc(=O)[nH]c(SCC(=O)NCCc2ccccc2)n1` registered a z-score of 1.96.

For `CC1CCCCN1CCNC(=O)c1cc2c(=O)n(C)c3ccccc3c2n1C` (stereo not given), the z-score is 1.88.

The compound `Cc1ccccc1-c1nc(CN2CCC(C(=O)NCC3CCCO3)CC2)c(C)o1` (stereo not given) registered a z-score of -0.924.

As to `Cc1ccc(NC(=O)COC(=O)C2CC3C=CC2C3)cc1S(=O)(=O)N1CCCCC1` (stereo not given), the z-score worked out at 2.02.

With `Cc1cc(C)c2nc(SC(C)C(=O)NCC(=O)Nc3ccc(F)c(F)c3F)cc(C)c2c1` (stereo not given), the z-score is 7.48 (active).

For the compound `CN(CC(=O)Nn1cnnc1)S(=O)(=O)c1ccc(Br)cc1`, the z-score was 4.35 (active).

On to `CC(C)Cc1cc(C(=O)Nc2sc3c(c2C#N)CCC3)no1`, for which the z-score was determined as 1.32.

As to `O=S(=O)(c1ccccc1)c1nc(-c2ccccc2)oc1N1CCCCC1`, the z-score is -0.0433.

On to `CCOc1ccccc1CNS(=O)(=O)c1ccc2c(c1)oc(=O)n2C`, for which the z-score was -0.853.

In the case of `CC(=O)Nc1ccc(S(=O)(=O)NC2(C(F)(F)F)NC(=O)N(C3CCCCC3)C2=O)cc1` (stereo not given), the z-score is -0.0965.

Take `Cc1cccc2cc(/C=N/NC(=O)c3ccccc3O)c(Cl)nc12`: the z-score is 0.0387.

The compound `O=C(c1ccc(CS(=O)(=O)c2ccc(Br)cc2)o1)N1CCN(c2ccccn2)CC1` had a z-score of -0.169.

As to `CC(C)CCn1c(SCC#N)nc2c(sc3ccccc32)c1=O`, the z-score was 5.93 (active).

Regarding `O=C(CN1C(=O)c2cccc3cccc1c23)NCc1ccc2c(c1)OCO2`, the z-score came out at -0.178.

For the compound `Cn1c2c(c(O)c(-c3ccccc3)c1=O)C(=O)CC(C)(C)C2`, the z-score is -0.119.

Turning to `Cc1cccc(-n2c(C)n[nH]c2=S)c1`, the z-score is -0.139.

The compound `COC(=O)C1C2C=CC3(CN(Cc4ccco4)C(=O)C13)O2` (stereo not given) showed a z-score of 0.49.

In turn, `CCC(C)c1c(O)nc(SCC(=O)N2CCOCC2)[nH]c1=O` (stereo not given) had a z-score of 2.93.

For the compound `CC(=O)Nc1cccc2c1C(=O)N(c1ccc(C)cc1)C2=O`, the z-score was 0.845.

Turning to `Cc1cccc(C(=O)NNC(=O)c2ccccc2)c1`, the z-score worked out at -0.0133.

`O=C(NC(=S)Nc1ccc(N2CCOCC2)cc1)c1cccc([N+](=O)[O-])c1` yielded a z-score of 0.169.

For `Cc1ccc(S(=O)(=O)NCCCCC(NC(=O)OC(C)(C)C)C(=O)O)cc1` (stereo not given) (tested in a mixture with another compound), the z-score is -0.148.

In turn, `CCn1c(=O)n(CC)c2cc([N+](=O)[O-])ccc21` registered a z-score of -0.0668.

In the case of `O=C(NCC1CCCO1)C1CC1(c1ccccc1)c1ccccc1` (stereo not given), the z-score was 1.76.

`CC(OC(=O)c1cc2sccc2n1C)C(=O)NCc1ccc2c(c1)OCO2` (stereo not given): the z-score is -0.018.

`COC(=O)C(CC(C)C)NC(=O)c1ccc(F)cc1` (stereo not given): the z-score was -0.19.

`Cc1ccc(CNC(=S)Nc2ccc(C)c([N+](=O)[O-])c2)cc1` yielded a z-score of 0.255.

Compound `COc1ccc(CC(=O)Nc2cccc(-c3csc(C)n3)c2)cc1` yielded a z-score of 1.88.

Take `C/C(=N\NC(=O)c1ccc(C)cc1C)c1ccc(-n2ccnc2)cc1`: the z-score was -0.0942.

Take `O=C(COC(=O)Cn1cnc2ccccc2c1=O)Nc1ccc(Cl)c(C(F)(F)F)c1`: the z-score was -0.01.

Take `Cc1ccc(C2C(/C=C3/SC(=S)NC3=O)=C(c3cccs3)Oc3ccccc32)cc1` (stereo not given): the z-score was 2.55.

With `O=C(Nc1ccc2c(c1)OCO2)c1noc2c1CCCCC2`, the z-score is 0.597.

On to `CCCCn1c(N)c(C(=S)NC(=O)CC(C)C)c(=O)n(C)c1=O`, for which the z-score was 3.59 (active).

In the case of `CCOC(=O)c1ccc(NC(=O)c2ccccc2[N+](=O)[O-])cc1`, the z-score was found to be -0.169.

In the case of `CCOC(=O)C1CCN(C(=O)c2ccccc2Oc2ccccc2)CC1`, the z-score was -0.386.

On to `COc1ccc(C(C(=O)OCCN(C)C)c2ccccc2)cc1` (stereo not given), for which the z-score was 0.325.

The compound `Cc1ccc(C)c(NC(=S)c2ccccn2)c1` yielded a z-score of -0.333.

For the compound `COC(=O)C1=C(C)N(Cc2ccc(OC)cc2)C(=O)C1`, the z-score came out at -0.151.

In the case of `Nc1[nH]n2c(=O)c3c(nc2c1N=Nc1ccc(Cl)cc1)CCCC3`, the z-score was -1.09.

As for `CCn1nc(NC(=O)c2ccccn2)c2cc3cc(C)ccc3nc21`, the z-score was -0.417.

Turning to `COC(=O)NC(=S)Nc1ccc(Oc2ccc(Cl)cc2Cl)c(Cl)c1`, the z-score is 3.69 (active).

Regarding `Nc1nc(CN2CCN(Cc3ccccc3)CC2)nc(Nc2ccccc2)n1`, the z-score was 0.26.

`CC1CN(Cc2cc(=O)[nH]c(C3CC3)n2)CC(C)O1` (stereo not given) displayed a z-score of -0.155.

Compound `NS(=O)(=O)c1ccc(CCN2C(=O)/C(=C\c3ccc(Cl)cc3)SC2=S)cc1` registered a z-score of 0.283.

`Cc1cc(NC(c2cccnc2)c2ccc3cccnc3c2O)no1` (stereo not given): the z-score is -0.344.

For the compound `CN(CC(=O)Nn1cnnc1)S(=O)(=O)c1ccccc1`, the z-score was -0.262.

On to `CCN(CC)CCN1C(=O)c2oc3ccccc3c(=O)c2C1c1ccccc1` (stereo not given), for which the z-score was 3.81 (active).

With `O=C(Cc1ccccc1F)Nc1ccc(Cl)nc1`, the z-score is 0.217.

`CN(C)C(=O)c1ccc(Oc2ccc(C(=O)N(C)C)cc2)cc1` displayed a z-score of 2.6.

Take `COc1ccc(C(=O)NN=C(Cc2ccccc2)Cc2ccccc2)cc1OC`: the z-score amounted to -0.165.

`COC(=O)c1cccc(CSc2nnc(C)s2)c1`: the z-score is -0.565.

Turning to `O=C(COC(=O)c1cccnc1)Nc1ccccc1`, the z-score was 0.274.

For the compound `Cc1ccc2c(c1)c1c(n2CC(O)CN2C(=O)CNC2=O)C(=O)CCC1` (stereo not given), the z-score is 0.0317.

For `COc1cc(-n2c(=O)c3ccccc3n(Cc3ccccc3)c2=O)cc(OC)c1OC`, the z-score was -0.047.

On to `Clc1ccc(/C=N/Nc2nc(Cl)nc3ccccc23)cc1`, for which the z-score is 2.24.

On to `Cc1ccc(-c2nc3cnccn3c2Nc2c(C)cccc2C)o1`, for which the z-score was -0.399.

`CN(C)c1nc(N)nc(CSc2n[nH]c(-c3ccccc3)n2)n1`: the z-score was -0.00289.

Regarding `CC1CCc2nn(CC(=O)N3CCN(C(=O)c4ccco4)CC3)cc2C1` (stereo not given), the z-score was 3.92 (active).

Turning to `CN(CCC#N)C(=O)COC(=O)c1ccc(Cl)c(S(N)(=O)=O)c1`, the z-score was 0.0421.

Turning to `C/C(N)=C(/C#N)C(=O)CSc1nc2cc(Cl)ccc2c(=O)n1-c1ccc(C)cc1`, the z-score amounted to 2.69.

Consider `COCCCN1C(=O)c2ccccc2C1C(=O)NC1CCCCCC1` (stereo not given), for which the z-score is 0.0327.

As for `Oc1oc(-c2cccc3ccccc23)nc1/C=N/c1nccs1`, the z-score is 7.77 (active).

For `C/C(Cc1ccccc1)=N\NC(=O)c1ccc(F)cc1`, the z-score amounted to 0.49.

On to `COc1ccc(C2(CNC(C)=O)CCOCC2)cc1OC`, for which the z-score was 0.1.

Take `COc1ccc(S(=O)(=O)N(Cc2ccccc2)Cc2nc3ccccc3c(=O)[nH]2)cc1`: the z-score was -0.148.

On to `NC(=O)NC(=O)CSc1nc(C2CCCCC2)n(-c2ccccc2)n1`, for which the z-score is -0.264.

On to `Cc1ccc(-c2nnn(CC(=O)NC3CC4CCC3C4)n2)cc1` (stereo not given), for which the z-score was 5.1 (active).

`O=C(Cc1csc(N2CCOCC2)n1)N/N=C/c1ccc(Cl)cc1Cl`: the z-score was -0.885.

Regarding `O=[N+]([O-])c1ccc(COc2cccc(CNc3ccc(Br)cc3)c2)cc1`, the z-score was 0.133.

Turning to `COC(=O)C1=C(C)OC(N)=C(C#N)C1c1ccccc1` (stereo not given), the z-score is -0.92.

Consider `O=C(c1cccc(-n2cnnn2)c1)N1CC=C(c2ccccc2)CC1`, for which the z-score is 0.39.

For `O=C(Nc1ccc(Br)cc1F)C1CCCO1` (stereo not given), the z-score stood at -0.0425.

On to `O=C1CCc2cc(S(=O)(=O)NC(C(=O)NCc3cccnc3)c3ccccc3)ccc2N1` (stereo not given), for which the z-score came to -0.174.

Regarding `Cc1ccc(C)c(NC(=S)NNC(=O)c2sccc2C)c1`, the z-score turned out to be 1.53.

Consider `c1ccc(COc2ccc(OCCCCN3CCCC3)cc2)cc1`, for which the z-score is 0.565.

`O=C(Nc1nncs1)C1COc2ccccc2O1` (stereo not given) yielded a z-score of 0.542.

For `CCCc1cc(-c2n[nH]c(=S)n2CC(C)C)cs1`, the z-score was 4.16 (active).

Regarding `Cc1oc(-c2cccc(Cl)c2)nc1CN1CCC(C(=O)NCC2CCCO2)CC1` (stereo not given), the z-score is -0.375.

The compound `CCN(CC)S(=O)(=O)c1cccc(NC(=O)COc2ccc(C#N)cc2OC)c1` gave a z-score of -0.191.

On to `CCOC(=O)c1cc2c(=O)n3cccc(C)c3nc2n(CC2CCCO2)c1=NC(C)=O` (stereo not given), for which the z-score is -0.0779.

As for `Cc1nn(Cc2ccccc2)c(C)c1NC(=O)CCC(=O)O`, the z-score amounted to -0.119.

In the case of `O=C(COc1ccccc1)Nc1ccc2c(c1)Cc1cc(NC(=O)COc3ccccc3)ccc1-2`, the z-score came out at -0.155.

Consider `COc1ccc2nc(SC(C(=O)c3ccccc3)c3ccccc3)nc(C)c2c1` (stereo not given), for which the z-score is 0.574.

Turning to `CC(C)(C)C1CCc2c(sc(NC(=O)c3ccco3)c2C(N)=O)C1` (stereo not given), the z-score is 0.458.

In the case of `CN1CCC(N(C)C(=S)Nc2ccc(SC(F)F)cc2)CC1`, the z-score amounted to -0.0288.

With `O=C(OCCN1C(=O)c2cccc3c(N4CCOCC4)ccc(c23)C1=O)c1ccc(Cl)cc1`, the z-score is -0.758.

Consider `CCOC(=O)c1c(NC(=O)CSc2nnc(C)c(=O)[nH]2)sc2c1CCCC2`, for which the z-score is -0.522.

`CCc1ccc(Nc2nc3ccccc3c(=O)s2)cc1` registered a z-score of 2.82.

In the case of `Cc1ccc(S(=O)(=O)c2ccc(C)cc2)cc1`, the z-score came out at -0.487.

On to `Cc1nnc(SCC(=O)N2CC(=O)Nc3ccccc32)n1Cc1ccccc1`, for which the z-score was -0.151.

With `O=C(Nc1nnc(-c2ccc(Cl)cc2)o1)c1ccccc1Br`, the z-score was 5.35 (active).

As for `CCOC(=O)C1CCC(CNCc2ccc(Cl)cc2)CC1` (stereo not given), the z-score is -1.85.

For `CCC(=O)N1CCN(c2ccccc2NC(=O)COc2ccccc2Cl)CC1`, the z-score amounted to -1.24.

On to `N=c1c2c(-c3ccccc3)c(-c3ccccc3)n(Cc3ccco3)c2ncn1CCN1CCOCC1`, for which the z-score is -0.19.

In the case of `Cc1cc(C(=O)N/N=C/c2ccc(-c3ccccc3Cl)o2)n[nH]1`, the z-score was -0.496.

In the case of `CCCCN(C)C(=S)Nc1ccc(Oc2ccccc2)cc1`, the z-score was 1.42.
